Source: PubChem (National Center for Advancing Translational Sciences (NCATS))
HT1080 IDH1KD tx: toxicity to HT-1080 IDH1 knockdown cells (counter line); AID 686971; Potency, µM (highest dose often 46.1 µM), most hits filed as cytotoxic; actives 2% (n = 360,000); HT-1080 IDH1 knockdown viability, ATP luminescence, 48 h
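% activity derives from luminescence (CellTiter-Glo), normalised to DMSO and no-cell wells. HT-1080-IDH1KD cells, 750/well, had 48 h compound exposure at 37 °C.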
HT1080NT lethal: kills 2HG-producing HT-1080-NT fibrosarcoma cells. actives 1.6% (n = 360,000). Potency, µM (titrated, usually from 46.1 µM), most hits filed as cytotoxic. HT-1080-NT fibrosarcoma viability, CellTiter-Glo ATP luminescence, 48 h. AID 686970;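 note: NT is the 2HG producing partner of a matched IDH1 knockdown line; nearly all actives have a fitted effect of over 55% in size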
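Toxicity toward the 2HG-producing NT line was scored as %Activity, normalised to DMSO and no-cell wells, from CellTiter-Glo luminescence after 48 hours' treatment.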
KB-V1 cytotox: KB-V1 MDR subline cytotoxicity. KB-V1 MDR cells viability, CellTiter-Glo, 72 h. Potency, µM (top dose mostly 46.1 µM), most hits filed as cytotoxic. actives 3.4% (n = 400,000). AID 1347076; note: nearly all actives have a fitted effect of over 60% in size
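In this primary screen, KB-V1 cells overexpressing P-gp are incubated with library compounds (lowest to highest concentration) for 72 h at 37 degrees C before a luminescent ATP viability read.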
KB-3-1 cytotox: KB-3-1 parental cell cytotoxicity; AID 1347075; actives 1.4% (n = 400,000); KB-3-1 viability, CellTiter-Glo ATP luminescence, 72 h; Potency, µM (doses to about 46.1 µM), usual class: cytotoxic; note: nearly all actives have a fitted effect of over 60% in size
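Parental KB-3-1 viability, qHTS format: 72 h compound exposure, 37 °C; CellTiter-Glo; media-only wells and DMSO plates as controls; concentration-effect fits on corrected data.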
A number is an active result; - = inactive; ? = inconclusive; . = no result given. A selection: hits, their analogues and other compounds. The true share with any hit is near 5.7%. Calls come from the whole dose curve; as a rule, active = well fitted curve in the direction sought with a large enough effect; inconclusive = small, poorly fitted or top-dose-only effect, or another doubt; inactive = no such curve, though single readings can be large; an effect the other way counts as inactive or inconclusive.

SMILES	HT1080 IDH1KD tx	HT1080NT lethal	KB-V1 cytotox	KB-3-1 cytotox
CCOc1ccc(NC(=S)N(Cc2ccc(N(C)C)cc2)Cc2ccco2)cc1	-	-	14.6µM	-
O=C(Nc1ccccc1)C1=C[C@@H](C2CC2)C[C@@H](OCCCCO)O1	-	-	7.3µM	-
CCc1ccc(NC(=O)Cn2c(=O)n(CCCCC(=O)NCc3ccc4c(c3)OCO4)c(=O)c3ccccc32)cc1	.	.	?	-
COc1ccc(Cl)cc1Cn1c(C)c(C(=O)NCc2cccc(Cl)c2)sc1=O	-	-	14.6µM	-
O=C(CN1CCCC1)N1CCCc2c1c(=O)oc1ccc(OCc3ccccc3)cc21	?	?	18µM	-
CCOC(=O)C1CCCN(S(=O)(=O)c2ccc(N3CCCCS3(=O)=O)cc2)C1 (configuration not stated)	.	.	?	-
COCc1cc(C)nc2sc(C(=O)Nc3ccc(OC(F)(F)F)cc3)c(N)c12	.	.	-	-
O=C(Nc1ccc(CN2CCOCC2)cc1)c1ccc(Br)cc1	-	-	-	-
O=C(NC(=S)Nc1ccccc1Br)C1CCCCC1	-	-	16µM	-
CCOC(=O)c1c(NC(=O)CSc2nncs2)sc(C)c1C	-	-	-	-
O=C(COc1ccc(Br)cc1)N(Cc1ccccc1)c1ccccn1	-	-	18µM	-
Cc1cc(C(=O)OCC(=O)NC(=O)C2CCCCC2)ccc1[N+](=O)[O-]	.	.	-	-
Clc1ccc2c(ccc[n+]2CCC2CCCCC2)c1	.	.	-	-
CCN(CC)CCCNc1nc(-c2ccccc2)nc2ccccc12	?	?	-	-
CCOCCCNC(=O)c1ccc2c(c1)N(CC)C(=O)c1ccccc1S2=O (configuration not stated)	-	-	18µM	?
O=C(CO/N=C/c1ccccc1O)N1CCc2ccccc21	-	-	13µM	-
CC1CC(C)CN(C(=S)Nc2ccc(OC(F)F)cc2)C1 (configuration not stated)	-	-	20.6µM	-
CSCCC(NS(=O)(=O)c1ccc2ccccc2c1)C(=O)OCC(=O)c1ccc(C(C)C)cc1 (configuration not stated)	-	-	18µM	-
CCCNC(=O)c1ccccc1NC(=O)COc1ccc(OC)cc1	-	-	4.6µM	-
O=C(NCc1cccs1)c1nc2c(nnn2Cc2ccccc2Cl)c(=O)[nH]1	3.26µM	4.61µM	8.2µM	5.8µM
Cc1ccc(C2NC(c3ccc4c(c3)OCO4)=CC(c3cc(Br)ccc3O)N2)cc1 (configuration not stated)	.	.	-	-
Cc1nc2nc[nH]n2c(=O)c1NS(=O)(=O)c1ccc(Br)cc1	.	.	?	-
COc1ccc2[nH]c3c(c2c1)CCNC3C1CC=C(C)CC1 (configuration not stated)	?	?	?	21µM
COc1ccc(NC(=O)CSc2nnc3c(n2)[nH]c2ccc(S(=O)(=O)N(C)C)cc23)c(OC)c1	-	-	.	.
CCCOc1ccc(CNC(=O)CCCN2C(=O)CSc3c2c(C)nn3-c2ccccc2)cc1	.	.	-	-
SMILES	HT1080 IDH1KD tx	HT1080NT lethal	KB-V1 cytotox	KB-3-1 cytotox
O=c1nccc(N/N=C/c2ccccc2O)[nH]1	?	1.2µM	-	6.5µM
CCOCCCNC(=O)c1c(C)c(C(=O)OCC)n(C)c1C	-	-	-	-
COc1ccc(C2=NN(C(=O)c3ccccc3)C(c3ccc(OC)c(OC)c3)C2)cc1OC (configuration not stated)	-	-	-	-
COC(=O)[C@@]12C[C@@H](CC(=O)NCCCCc3ccccc3)C(=O)N(Cc3ccco3)C1=CCC(C)(C)C2	?	-	?	-
CCOc1cccc(CNCCO)c1OCc1ccc(Cl)cc1Cl	-	-	-	-
Cn1c(=O)c2c(ncn2Cc2ccc(Cl)c(Cl)c2)n(C)c1=O	-	-	2.6µM	?
COc1ccccc1NC(=O)CN(C)S(=O)(=O)c1ccc2c(c1)c(=O)n(C)c(=O)n2C	.	.	-	-
CCOc1ccccc1NC(=O)c1ccc2c(Cl)c3c(nc2c1)CCC3	.	.	-	-
C=C1CCC[C@]2(C)C[C@H]3OC(=O)C(CNC(C)CC)[C@H]3CC12 (some centres not stated)	?	?	-	-
COc1cccc(CNCCc2c[nH]c3ccccc23)c1OCc1ccccc1	16.4µM	20.6µM	?	?
CCN(CC)C(=O)Cn1c(=O)cc(C)c2c(C)nn(-c3cccc(Cl)c3C)c21	.	.	-	-
Cc1c2ccccc2cc(Cc2ccccc2)[n+]1C	20.6µM	-	-	14.6µM
CCN(CC)C(=O)CSc1nc(-c2ccc(C)cc2)nc2c1Cc1c(CO)cnc(C)c1O2	.	.	-	-
COc1c2ccoc2cc2oc(=O)ccc12	-	-	26µM	-
Cc1cc2oc(C(=O)Nc3c(C(=O)Nc4ccccc4)oc4ccccc34)cc(=O)c2cc1C	.	.	-	-
N#Cc1c(N)nc(SCc2ccccn2)c(C#N)c1-c1cccs1	?	-	2.91µM	?
COc1cc(OC)c2c(-c3cccc(-c4ccc(F)c(Cl)c4)c3)cc(=O)oc2c1	16µM	?	?	?
COc1cccc2c(=O)c3c(cnn3C)n(C)c12	-	-	20.6µM	-
CCN(CC(=O)Nc1ccc2c(c1)OCCO2)S(=O)(=O)c1ccc(C)cc1	-	-	16µM	-
CCNC(=S)NNC(=O)c1cc(-c2ccc(OC)cc2)nc2ccccc12	18µM	10µM	9.2µM	?
Cc1ccc(C(=O)c2cnc3ccccc3c2-c2ccccc2)cc1	-	-	16µM	-
CS(=O)(=O)N(CC(=O)NCCSc1ccccc1)c1cc(C(F)(F)F)ccc1Cl	.	.	-	-
CC1(C)CC(=O)c2sc(NC(=O)CCS(=O)(=O)c3ccccc3)nc2C1	-	-	-	21µM
COc1ccc(-n2c(SCC(=O)NC3CCCCC3)nc3c([nH]c4ccccc43)c2=O)cc1	.	.	-	-
O=C(NC1CCCC1)c1ccccc1-c1ccccc1	-	-	15µM	-
SMILES	HT1080 IDH1KD tx	HT1080NT lethal	KB-V1 cytotox	KB-3-1 cytotox
Cc1ccc(OCC(=O)Nc2ccccc2C(=O)OCc2cc(=O)n3ccsc3n2)cc1C	.	.	-	-
Cc1cc(C)c(NC(=O)CN2C(=O)C3(SCC(=O)N3c3ccc(F)cc3)c3ccccc32)c(C)c1 (configuration not stated)	.	.	14.6µM	-
NC(N)=N/N=C/c1ccc(OCc2ccccc2)c(OCc2ccccc2)c1	18µM	23µM	-	?
Cc1cccc(OCC(=O)Nc2ccc(S(=O)(=O)N(Cc3ccccc3)c3ccccc3)cc2)c1	.	.	-	-
CCc1ccccc1N1C(=O)N(CC(=O)c2ccc(Cl)cc2)c2ccccc2S1(=O)=O	.	.	-	-
N#CC(C#N)=NNc1ccc2cn[nH]c2c1	21µM	21µM	-	-
CC1(C)CC2(CCO1)OC(=O)CC2C(=O)Nc1ccccc1Cl (configuration not stated)	-	?	-	-
CC(=NNC(=O)COc1cccc(C)c1)c1cccnc1	-	-	16µM	-
COc1cccc(CCNC(=O)c2cnc3sc(N4CCCC4)nn3c2=O)c1	.	.	-	-
CSc1ccc(Cn2c(C)c(C(=O)NCc3cccc(Cl)c3)sc2=O)cc1	?	-	9.2µM	-
